Experimental data as given in PubChem BioAssay (NCI).
This is part of a sample that, as a whole, favours compounds with a hit. Of some 83,000 tested, about 20% had one in any assay.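 Each cell line was grown in a 96-well plate and treated with one concentration of compound for 48 hours. Values below 10 were considered active.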 A number with no mark means an inactive call. Active and inactive are the calls of the source.

The molecules below were run on RPMI-8226 leukemia (assay: NCI-60 one-dose screen, 48 h (100 = growth as untreated, 0 = no growth, -100 = all killed)). Details: 10 µM unless noted.
COc1ccc(Cn2cc3c(c2-c2ccccc2)CCc2cnoc2-3)cc1OC was tested, and the growth was 22.6%.
Work on Cc1ccc2c(O)c(O)cc(NC(C)CCCN)c2n1 (stereo not given) yielded a growth of 75%.
For CC(C)(C)c1ccc([I+]c2ccc(C(C)(C)C)cc2)cc1, the growth was -19.9% (active).
COC(=O)/C(Br)=C/c1c[nH]c2ccc(Br)cc12 showed a growth of 53.9%.
For COC(=O)c1ccc2[nH]c(O)c(C(=Nc3ccc(N(C)C(=O)CN4CCN(C)CC4)cc3)c3cccc(OC)c3)c2c1, the growth was 4.7% (active).
C#CCCCCCCC[C@@H]1OC(=O)[C@H]([C@@H](C)CC)NC(=O)[C@@H]([C@@H](C)CC)NC(=O)CC(=O)[C@@H]1C showed a growth of 93.8%.
COC(=O)c1ccc2[nH]c(O)c(C(=Nc3ccc(N(C)C(=O)CN4CCN(C)CC4)cc3)c3ccc(C)cc3)c2c1 was tested, and the growth was -32.2% (active).
COC(=O)C(C)[C@H]1CC[C@@H]2[C@]1(C)CC=C1[C@]23C=C[C@]2(C[C@@H](OC(C)=O)CC[C@]12C)C(C(=O)OC)C3C(=O)OC (stereo not given in full) showed a growth of 60.8%.
Molecule Cc1nc2c(nnn2-c2ccccc2)c2nc(-c3ccccc3)oc(=O)c12 has a growth of 113%.
CC(O)C(N)=O (stereo not given) gave a growth of 111%.
Nc1nc2c(c3cnccc13)C(c1cccc(Cl)c1)Cc1cnccc1-2 (stereo not given) was tested, and the growth was 8.24% (active).
CC(=O)OCC1O[C@@H](OC(C)=O)[C@@H](NC(=O)NS(=O)(=O)c2ccccc2)C(OC(C)=O)[C@@H]1OC(C)=O (stereo not given in full) showed a growth of 107%.
With CCOC(=O)c1ccc2n1CCCc1cnc(NC(C)=O)nc1-2 the growth was 99.1%.
CCCCCCCCCCCCCCCCCC1=NCCN1CCNC(C)=O gave a growth of 91%.
Clc1ccc(N/N=C(/c2ccccc2)c2ccccn2)nc1 was tested, and the growth was 29.3%.
In the case of COc1ccc(-n2nnnc2-c2cn[nH]c2C(F)(F)F)cc1, the growth is reported as 92.1%.
For COc1cc2ncnc(-n3ncc4cc(NC(=O)Nc5ccc(Cl)c(Cl)c5)ccc43)c2cc1OC, the growth was -0.257% (active).
With CCOC(=O)c1c(C)oc2ncnc(Nc3ccc(C(=O)NCCc4ccccc4)cc3)c12 the growth was 84.6%.
Work on CC(=O)/C(=C/c1ccc(-c2ccccc2)cc1)C(=O)c1ccccc1 yielded a growth of 39.9%.
In the case of N=C(N)c1ccc(-c2ccc(-c3ccc(F)cc3)s2)cc1, the growth is reported as -55.5% (active).
NC(=O)CC(NC(=O)COc1ccc(Cl)cc1Cl)C(=O)O (stereo not given) gave a growth of 117%.
For Cc1nc(NC(=O)NC2CCCCC2)sc1C(=O)NN, the growth was 112%.
For CCOC(=O)C1=C(C(F)(F)F)NC(=S)NC1CN1C(=O)c2ccccc2C1=O (stereo not given), the growth was 68.5%.
NC(=O)c1c(Nc2ccccc2)nn2cc(-c3nc4ccccc4s3)c(N)nc12 showed a growth of 96.4%.
In the case of O=C(/C=C/c1ccc(Br)cc1)c1ccccc1, the growth is reported as 1.56% (active).
For Cc1c(O)c(N=Nc2ccc(C(=O)O)c(O)c2)c2ccccc2c1O, the growth was 106%.
Molecule COc1ccc2c(c1)/C(=C/c1c(-c3cc(OC)c(OC)c(OC)c3)nc3sccn13)C(=O)N2 has a growth of 60.7%.
In the case of CCOC(=O)c1cc(C(=O)c2ccc(Br)cc2)n2cc(C)cc(C)c12, the growth is reported as 83.7%.
COc1cccc(Cn2cc3c(c2)-c2oncc2CC3)c1 was tested, and the growth was 37.6%.
For CCCCCSc1ccc2nc(NC(=O)OCC)sc2c1, the growth was 12.8%.
COc1ccc(C2C3(C#N)C(N)=NC(=C(C#N)C#N)C23C#N)cc1OC (stereo not given) showed a growth of 117%.
For CCCCCCCCCCCCCCCC[n+]1cccc(C#N)c1, the growth was 45.1%.
With CC(C)OC(=O)c1ccc2n1CCCc1cnc(Nc3ccccc3)nc1-2 the growth was 58.4%.
For COc1cc(Cn2ccc3c2-c2oncc2CC3)cc(OC)c1, the growth was 35.2%.
Molecule COC(=O)c1ccc(C(=Nc2ccc(N(C)C(=O)CN3CCN(C)CC3)cc2)c2c(O)[nH]c3ccc(C(=O)OC)cc23)cc1 has a growth of 15.1%.
In the case of COc1cccc2c1nc1cccc(OC)c1[n+]2[O-], the growth is reported as 51.1%.
CC(=O)NNC(=O)c1sc(NC(C)=O)nc1C was tested, and the growth was 105%.
CCOC(=O)NNc1[nH]c(-c2ccc(OC)cc2)cc1C#N showed a growth of 91.2%.
In the case of COc1cc(N)c2nccc(C)c2c1OC, the growth is reported as 144%.
With CCOC(=O)c1c2c(cn1Cc1ccccc1)-c1oncc1CC2 the growth was 100%.

The molecules below were run on OVCAR-8 ovarian in the same assay as above. Details: 10 µM unless noted.
In the case of COc1ccc(Cn2cc3c(c2-c2ccccc2)CCc2cnoc2-3)cc1OC, the growth is reported as 38.9%.
Work on Cc1ccc2c(O)c(O)cc(NC(C)CCCN)c2n1 (stereo not given) yielded a growth of 30.7%.
In the case of CC(C)(C)c1ccc([I+]c2ccc(C(C)(C)C)cc2)cc1, the growth is reported as 7.15% (active).
Work on COC(=O)/C(Br)=C/c1c[nH]c2ccc(Br)cc12 yielded a growth of 86.6%.
With COC(=O)c1ccc2[nH]c(O)c(C(=Nc3ccc(N(C)C(=O)CN4CCN(C)CC4)cc3)c3cccc(OC)c3)c2c1 the growth was 23.7%.
In the case of C#CCCCCCCC[C@@H]1OC(=O)[C@H]([C@@H](C)CC)NC(=O)[C@@H]([C@@H](C)CC)NC(=O)CC(=O)[C@@H]1C, the growth is reported as 99.8%.
COC(=O)c1ccc2[nH]c(O)c(C(=Nc3ccc(N(C)C(=O)CN4CCN(C)CC4)cc3)c3ccc(C)cc3)c2c1 was tested, and the growth was -17.8% (active).
COC(=O)C(C)[C@H]1CC[C@@H]2[C@]1(C)CC=C1[C@]23C=C[C@]2(C[C@@H](OC(C)=O)CC[C@]12C)C(C(=O)OC)C3C(=O)OC (stereo not given in full) showed a growth of 95.7%.
Cc1nc2c(nnn2-c2ccccc2)c2nc(-c3ccccc3)oc(=O)c12 showed a growth of 111%.
Molecule CC(O)C(N)=O (stereo not given) has a growth of 110%.
Work on Nc1nc2c(c3cnccc13)C(c1cccc(Cl)c1)Cc1cnccc1-2 (stereo not given) yielded a growth of 29.3%.
CC(=O)OCC1O[C@@H](OC(C)=O)[C@@H](NC(=O)NS(=O)(=O)c2ccccc2)C(OC(C)=O)[C@@H]1OC(C)=O (stereo not given in full) showed a growth of 113%.
For CCOC(=O)c1ccc2n1CCCc1cnc(NC(C)=O)nc1-2, the growth was 103%.
CCCCCCCCCCCCCCCCCC1=NCCN1CCNC(C)=O showed a growth of 98.2%.
Molecule Clc1ccc(N/N=C(/c2ccccc2)c2ccccn2)nc1 has a growth of 33.5%.
In the case of COc1ccc(-n2nnnc2-c2cn[nH]c2C(F)(F)F)cc1, the growth is reported as 95.5%.
In the case of COc1cc2ncnc(-n3ncc4cc(NC(=O)Nc5ccc(Cl)c(Cl)c5)ccc43)c2cc1OC, the growth is reported as 2.71% (active).
CCOC(=O)c1c(C)oc2ncnc(Nc3ccc(C(=O)NCCc4ccccc4)cc3)c12 was tested, and the growth was 76.7%.
With CC(=O)/C(=C/c1ccc(-c2ccccc2)cc1)C(=O)c1ccccc1 the growth was 84.5%.
In the case of N=C(N)c1ccc(-c2ccc(-c3ccc(F)cc3)s2)cc1, the growth is reported as -28.4% (active).
Work on NC(=O)CC(NC(=O)COc1ccc(Cl)cc1Cl)C(=O)O (stereo not given) yielded a growth of 105%.
With Cc1nc(NC(=O)NC2CCCCC2)sc1C(=O)NN the growth was 102%.
Molecule CCOC(=O)C1=C(C(F)(F)F)NC(=S)NC1CN1C(=O)c2ccccc2C1=O (stereo not given) has a growth of 116%.
NC(=O)c1c(Nc2ccccc2)nn2cc(-c3nc4ccccc4s3)c(N)nc12 was tested, and the growth was 102%.
For O=C(/C=C/c1ccc(Br)cc1)c1ccccc1, the growth was 91.9%.
Cc1c(O)c(N=Nc2ccc(C(=O)O)c(O)c2)c2ccccc2c1O was tested, and the growth was 96.9%.
Work on COc1ccc2c(c1)/C(=C/c1c(-c3cc(OC)c(OC)c(OC)c3)nc3sccn13)C(=O)N2 yielded a growth of 105%.
CCOC(=O)c1cc(C(=O)c2ccc(Br)cc2)n2cc(C)cc(C)c12 gave a growth of 102%.
COc1cccc(Cn2cc3c(c2)-c2oncc2CC3)c1 was tested, and the growth was 32.3%.
Molecule CCCCCSc1ccc2nc(NC(=O)OCC)sc2c1 has a growth of 43.6%.
In the case of COc1ccc(C2C3(C#N)C(N)=NC(=C(C#N)C#N)C23C#N)cc1OC (stereo not given), the growth is reported as 106%.
CCCCCCCCCCCCCCCC[n+]1cccc(C#N)c1 showed a growth of 51.6%.
In the case of CC(C)OC(=O)c1ccc2n1CCCc1cnc(Nc3ccccc3)nc1-2, the growth is reported as 82.4%.
Molecule COc1cc(Cn2ccc3c2-c2oncc2CC3)cc(OC)c1 has a growth of 49%.
COC(=O)c1ccc(C(=Nc2ccc(N(C)C(=O)CN3CCN(C)CC3)cc2)c2c(O)[nH]c3ccc(C(=O)OC)cc23)cc1 showed a growth of 30.7%.
COc1cccc2c1nc1cccc(OC)c1[n+]2[O-] gave a growth of 41.7%.
In the case of CC(=O)NNC(=O)c1sc(NC(C)=O)nc1C, the growth is reported as 95.6%.
With CCOC(=O)NNc1[nH]c(-c2ccc(OC)cc2)cc1C#N the growth was 99.5%.
COc1cc(N)c2nccc(C)c2c1OC gave a growth of 96.4%.
In the case of CCOC(=O)c1c2c(cn1Cc1ccccc1)-c1oncc1CC2, the growth is reported as 84.9%.
